Sampled rows, rich in hits. Any-hit rate of the full collection: about 11%.
Pf growth 96h: inhibits malaria parasite growth, 96 h; Potency, µM (doses to about 28.7 µM), for inactives: at the highest dose activity change, negative = inhibition, most hits filed as inhibitors; hit rate 6.9% among 320,000; AID 504834; P. falciparum luciferase reporter growth, 96 h
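Two-generation exposure (96 h) targets delayed-death phenotype. Reporter parasites carrying integrated firefly luciferase, in red cells at 2% hematocrit and 0.05% parasitemia final, kept at 37 C, 5% CO2; luminescence loss indicates inhibition.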
HCV inhibitor: inhibitors of hepatitis C virus infection; Huh7.5.1 HCVcc-Cre infection, luciferase reporter, 44 h; AID 651820; Potency, µM (series often up to 41.8 µM), for inactives: at the top dose activity change, negative = inhibition, hits mostly inhibitors; hit rate 3.4% among 340,000
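A cell-based infection assay in which seeded cells (1,000 per well) receive test compound after 4 h, are inoculated with HCVcc-Cre at approximately 0.5 moi, and are incubated 44 h before luminescence detection.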
Pf growth 48h: inhibits P. falciparum growth in the first generation, 48 h; P. falciparum luciferase growth in erythrocytes, 48 h; hit rate 5.9% among 310,000; Potency, µM (titrated, usually from 28.7 µM), for the others: at the highest dose activity change, negative = inhibition, hits mostly inhibitors
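Cell-based growth assay: transgenic P. falciparum expressing firefly luciferase, cultured in red cells within RPMI 1640 containing 0.5% w/v Albumax, 24 mM bicarbonate and gentamycin. A drop in luciferase activity indicates inhibition.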
AMA1 RON2 block: AMA1-RON2 (P. falciparum) interaction inhibition. AlphaScreen AMA1-biotinylated RON2 peptide binding. Potency, µM (doses to about 58.2 µM), for inactives: at the highest dose activity change, negative = inhibition, usual class: inhibitors. hit rate 0.2% among 360,000. AID 720542;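 note: 0% = vehicle wells and -100% = peptide control; nearly all actives have a fitted effect of over 45% in size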
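AMA1 (3D7) with his tag at 25 nM final met compounds first, then biotinylated RON2 peptide at 25 nM; detection used donor plus acceptor beads, 10 µg/mL apiece, read by AlphaScreen after 30 min at room temperature.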
Numbers without * were called inactive; ? = inconclusive; / = no result given; ! = not confirmed by another sample; [ ] = remark or other dose. Calls come from the whole dose curve; as a rule, active = well fitted curve in the direction sought with a large enough effect; inconclusive = small, poorly fitted or top-dose-only effect, or another doubt; inactive = no such curve, though single readings can be large; an effect the other way counts as inactive or inconclusive. Unless noted, % is set by controls: 0 for no effect and ±100 for the full control effect; potency is the fitted concentration of half-maximal effect.

SMILES	Pf growth 96h	HCV inhibitor	Pf growth 48h	AMA1 RON2 block
CCOc1ccccc1NC(=O)CCN(c1ccc(C)cc1)S(=O)(=O)c1ccccc1	11.7µM*	?	?	-18.9%
Cc1ccc(S(=O)(=O)NCCN=Cc2ccc(N(C)C)cc2)cc1	7.38µM*	7.5%	3.3%	10.6%
CCc1cc(C(=O)c2ccc(OC)cc2)c(NC(=O)CN2CCCC2)s1	?	-27.4%	?	1.9%
COc1ccc(CNC(=O)[C@H](C)N2C(=O)N3CCc4c([nH]c5ccc(OC)cc45)[C@@]3(C)C2=O)cc1	?	?	?	-1.1%
CCC(=O)NC(=S)Nc1ccc(NC(=O)c2cccc([N+](=O)[O-])c2C)cc1	-24.7%	?	6.9%	-7.3%
C/C(=N\NC(=S)NCc1ccccc1)c1ccc2ccccc2c1OC(F)F	?	12.6µM*	0.0%	46.3%
O=c1c2ccccc2nc(/C=C/c2cc(Br)ccc2O)n1CCO	/	14.1µM*	/	7.7%
CN(CCc1ccccc1)C(=O)c1ccc(NC(=O)Cc2ccc(NC(=O)C3CCCN(C(=O)c4ccccc4)C3)cc2)cc1 (stereo not given)	/	-15.9%[8.37 µM]	/	-12.5%
COc1ccc(C(=O)/C=C/c2ccccc2)c(OC)c1	?	-1.4%	-62.5%	-3.5%
O=C1CCCc2nc(N3CCN(c4ccccc4)CC3)ncc21	-10.6%	16.0%	29.0%	-5.1%
CCN(CC)S(=O)(=O)c1cc(NC(=O)Cc2ccc(S(=O)(=O)N3CCOCC3)s2)ccc1Cl	/	10µM*	/	-6.2%
O=C1C2C3C=CC(C4CC34)C2C(=O)N1/N=C/c1ccc(-c2ccc([N+](=O)[O-])cc2)o1 (stereo not given)	-12.0%	12.3%	19.5%	5.5%
CC1(c2cc(F)ccc2F)NC(=O)N(CC(=O)Nc2cccc(S(=O)(=O)N3CCCC3)c2)C1=O (stereo not given)	?	2.2%	11.7µM*	-2.8%
COc1ccc(-c2csc(NC(=O)CN3C(=O)C4CCCCC4C3=O)n2)c(OC)c1 (stereo not given)	?	11.2µM*	-11.2%	-12.0%
CC(=O)c1ccccc1OCCCCN1CCCCC1	?	8.5%	38.4%	-24.9%
Cc1cc(C)n2nc(SCC(=O)NC3CCCCC3)nc2n1	13.1µM*	4.6%	-1.4%	-5.3%
COC(CNS(=O)(=O)c1ccc(Cl)cc1)c1ccccc1 (stereo not given)	13.1µM*	7.2%	-11.8%	-7.6%
COc1ccc(C=O)cc1O	-7.7%	26.1%	9.1%	-6.7%
C#CCOCCOCCOCCNc1nc(N2CCN(C(=O)[C@H]([C@@H](C)O)n3cc(CCCCN)nn3)CC2)nc(N2CCN(C(=O)[C@H]([C@@H](C)CC)n3cc(CCCN=C(N)N)nn3)CC2)n1	4.65µM*	38.0%	?	-6.4%
CC(O)CNc1nc2ccccc2n1-c1ncnc2sc3c(c12)CCC3 (stereo not given)	4.15µM*	?	/	-10.1%
OC(c1cc(F)cc(Cl)c1)c1ncc(-c2ccccc2C(F)(F)F)[nH]1 (stereo not given)	/	/	/	6.6%
CCc1ccc2c(c1)C(O)(CC(=O)c1cccs1)C(=O)N2 (stereo not given)	10.2%[1.15 µM]	5.2%	0.0%	0.0%
Cc1cccc(-c2cc(C(=O)Nc3cccnc3)c3ccccc3n2)c1	?	9.8%	?	-13.0%
O=C(COC(=O)CC1CCCC1)Nc1ccc(Cl)cc1	0.7%	-8.6%	18.5%	12.3%
Cc1nn(C)c(C(=O)N/N=C/c2ccc(-c3ccccc3)cc2)c1Cl	19.2%	-9.4%	10.0%	15.2%
SMILES	Pf growth 96h	HCV inhibitor	Pf growth 48h	AMA1 RON2 block
CC(NCC(O)COc1ccc2ccccc2c1)c1ccccc1 (stereo not given)	9.28µM*	6.31µM*	9.28µM*	-28.8%
CSc1cccc(NC(=O)/C=C/c2ccc(Cl)cc2)c1	-28.4%	12.6µM*	-8.9%	-0.5%
O=C(CNC1CCCCC1)NN=C(c1ccccc1)c1ccccc1	-28.7%	-5.4%	-28.5%	11.5%
O=C(c1ccsc1)N1CCCC(N2CCOCC2)C1 (stereo not given)	-8.6%	17.3%	-15.1%	0.0%
CC12CCC(C(=O)Nc3ccc(Cl)cc3)([C@H](Br)C1=O)C2(C)C (stereo not given in full)	-13.2%	4.7%	?	10.9%
O=C(Cc1csc(NC(=O)c2ccccc2)n1)NO	?	-14.6%	?	104.0%
COC(=O)c1ccc(COc2ccccc2/C=C/C(=O)c2ccc(OCC(=O)O)cc2)cc1	1.47µM*	-7.0%	?	-5.6%
C[C@H](NC(=O)c1ccco1)C(=O)Nc1ccc(C#N)cc1	2.7%	18.8%	-14.2%	1.0%
O=C(O)c1nn2cc(CCO)cnc2c1Cl	50.0%	16.4%	?	1.0%
NC1=C(Br)C(=O)c2ccccc2C1=O	1.04µM*	?	2.62µM*	-17.7%
COc1ccc(CNc2nc(S(=O)(=O)c3ccccc3)c(Cl)s2)cc1OC	?	?	-12.6%	-16.6%
CC(C)(C)C(=O)/C=c1\[nH]c(=O)/c(=C\c2ccc(F)cc2)s1	/	-28.5%	?	9.3%
Cc1cc(C)c(S(=O)(=O)NCc2cccnc2)c(C)c1	217.1%	8.3%	0.0%	-3.5%
O=S1(=O)CC(N2CCN(CCO)CC2)CN1Cc1ccccc1 (stereo not given)	/	/	/	6.0%
O=C(OCn1ncc(Cl)c(Cl)c1=O)c1ccc(C(F)(F)F)cc1	18.3%	10µM*	31.4%	-4.0%
O=C(NCCN1CCOCC1)c1ccc(/C=C2\Sc3ccccc3N(Cc3ccccc3F)C2=O)cc1	?	?	?	-22.9%
CN1CCC23c4ccccc4NC1C21CCN(C)C3Nc2ccccc21	/	12.9%	/	-0.6%
CC(=O)Oc1ccc(C(=O)Nc2cccc(C(=O)c3ccc(C)c(C)c3)c2)cc1	76.7%	?	11.7µM*	-5.3%
CC(C)Nc1nc(-c2ccccc2)nc(-n2ccnc2)n1	3.3%	2.82µM*	2.33µM*	20.4%
O=C(CSc1ccccc1F)NCCCN1CCCC1=O	18.6%	-3.6%	16.3%	13.6%
COc1ccc(CC(=O)Nc2nc3ccc(F)cc3s2)cc1S(=O)(=O)N1CCOCC1	6.57µM*	12.6µM*	?	-20.1%
COc1ccccc1C(CC(=O)Nc1nccs1)c1ccco1 (stereo not given)	6.57µM*	-4.0%	2.94µM*	-0.8%
CC(C)C[C@]1(c2ccccc2)ON(c2ccccc2C(F)(F)F)C1=O	?	7.0%	9.28µM*	27.3%
CCOc1ccc(OCCSc2nnnn2C2CCCCC2)cc1	10.4µM*	-26.6%	11.1%	21.4%
CCCc1ccc2ccc3ccccc3c2n1	/	/	/	23.1%
CCOC(=O)C1(c2ccccc2)CCN(CCC(=O)Nc2ccc(C(=O)OC)cc2)CC1	9.28µM*	?	5.22µM*	-5.3%
Cc1c(N2CCCC2)cc2c(c1NC(=O)c1ccccc1Cl)C(C)(C)CC2(C)C	?	25.1µM*	?	-17.5%
Cc1nc(N2CCN(S(=O)(=O)c3ccccc3C#N)CC2)c2c(-c3cccs3)csc2n1	?	10µM*	?	-12.7%
Cc1ccc(C(=O)NCCCN2CCN(CCCNC(=O)c3ccc(C)cc3)CC2)cc1	/	-30.0%	/	-6.0%

Screens as filed in PubChem.
